PfHsp90 yeast 2: growth inhibition of PfHsp90-expressing yeast, primary screen, antimalarial PfHsp90 inhibitor project, S. cerevisiae, BacTiter-Glo luminescence, single point, set 2; BacTiter-Glo ATP, 48 h; yeast lacking PDR1 and PDR3 efflux regulators; inhibition, % at 9.4 µM; 310,000 tested, 0.32% active; AID 504621, 2011;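 active = every replicate shows inhibition above about 80%, whatever the replicate mean, limit read from the data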;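 also: 0% = DMSO neutral controls and 100% = 20 µM radicicol positive controls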
SKKanGAS inh: S. pyogenes SKKanGAS growth inhibitors in kanamycin, primary screen, streptokinase expression inhibitor project, SKKanGAS strain, BacTiter-Glo luminescence | 300,000 tested, 1.3% active | AID 1662, 2009 | 6 h | inhibition, % at 7.5 µM;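 active = mean replicate score, as percent of positive control median, at least 50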;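 also: strain carries kanamycin resistance gene driven by streptokinase promoter and grows in 40 µg/ml kanamycin; loss of luminescence reflects streptokinase promoter inhibition or plain growth inhibition; 0% = median of DMSO wells and 100% = positive control at its reference dose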
tim23-1 inh: growth inhibitors of tim23-1 mutant yeast, primary screen, luminescence, uHTS. S. cerevisiae tim23-1 growth, BacTiter-Glo luminescence, 24 h. 330,000 tested, 1.3% active. AID 463212, 2010. inhibition, % at 20 µM;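 active = growth inhibition of the mutant yeast at or above 50%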;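 also: temperature-sensitive mutant grown at 25 °C; plate controls were DMSO-treated mutant yeast for no effect and medium wells lacking yeast for full effect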
TIM10 inh: growth inhibitors of isogenic TIM10 control yeast, primary screen, counter-screen for tim10-1 yeast inhibitor project, luminescence, uHTS. S. cerevisiae TIM10 strain growth, BacTiter-Glo luminescence, 24 h. inhibition, % at 10 µM. 330,000 tested, 1.4% active. AID 463195, 2010;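 active = inhibition of 40% or more at the single tested concentration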;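 also: wild-type TIM10 isogenic control strain grown at permissive 25 °C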
ATG4B inh: ATG4B protease inhibitors, primary screen, biochemical, fluorescence, uHTS; inhibition, % at 8.33 µM; 340,000 tested, 0.51% active; Cysteine protease ATG4B (Homo sapiens), Q9Y4P1; AID 504462, 2011; ATG4B cleavage of LC3-PLA2, NBD-HPC fluorescence, 1 h; in the data active = inhibition above about 40%
Target sequence (Q9Y4P1 whole entry, looked up): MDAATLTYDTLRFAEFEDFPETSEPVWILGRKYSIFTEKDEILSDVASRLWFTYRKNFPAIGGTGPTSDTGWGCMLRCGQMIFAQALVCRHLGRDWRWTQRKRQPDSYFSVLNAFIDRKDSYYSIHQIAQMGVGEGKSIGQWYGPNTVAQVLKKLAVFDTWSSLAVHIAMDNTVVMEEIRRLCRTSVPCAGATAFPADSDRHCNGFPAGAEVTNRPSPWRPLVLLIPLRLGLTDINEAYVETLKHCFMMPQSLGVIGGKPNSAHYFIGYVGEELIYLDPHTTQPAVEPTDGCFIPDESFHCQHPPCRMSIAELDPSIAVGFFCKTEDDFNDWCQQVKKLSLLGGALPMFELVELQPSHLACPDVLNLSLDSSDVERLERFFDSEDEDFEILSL
tim10-1 inh: growth inhibitors of tim10-1 mutant yeast, primary screen, luminescence, uHTS; 330,000 tested, 2.2% active; inhibition, % at 20 µM; S. cerevisiae tim10-1 ts strain growth, BacTiter-Glo, 24 h;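 active = inhibition of at least 40%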;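 also: mutant grown at 25 °C; 0% = DMSO wells with yeast and 100% = wells holding no yeast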
Numbers without * were called inactive; nt = not tested or not shown. This is a sample that favours compounds with a hit; in the whole collection about 4.7% have one here.

SMILES	PfHsp90 yeast 2	SKKanGAS inh	tim23-1 inh	TIM10 inh	ATG4B inh	tim10-1 inh
Cc1ccc(/C=C/c2ccc3cccc(O)c3n2)s1	-25	76*	6	-10	2	15
CCn1c(SCc2ccc(F)cc2)nc2ccccc2c1=O	1	51*	4	-26	1	0
COC(=O)c1c(C)[nH]c(C(=O)OCC(=O)c2ccc(C)s2)c1C	9	nt	5	9	-6	-14
COc1ccc(NS(=O)(=O)c2ccc3nc(COc4cccc5ccccc45)[nH]c3c2)cc1	17	71*	-5	-18	-5	-14
COc1ccc(-c2cc(C(=O)N/N=C(\C)c3ccco3)c3ccccc3n2)c(OC)c1	2	54*	8	5	-18	16
CC(/C=C1\SC(=S)N(C(C(=O)O)c2ccccc2)C1=O)=C\c1ccccc1 (stereo not given)	-7	61*	20	7	21	2
COC(=O)/C=C1\N/C(=N\c2nc(C)cc(C)n2)N(c2ccccc2)C1=O	nt	3	16	11	-8	6
N#C/C(=C\c1cc2ccccc2nc1N1CCCCC1)C(N)=O	15	nt	nt	nt	3	nt
O=C(CSc1nc2nc(-c3cccs3)cc(C(F)(F)F)c2c(=O)[nH]1)Nc1ccc(F)c(F)c1	3	88*	15	14	38	23
CN1c2ccccc2C(C)(C)C12C=Nc1c(ccc3ccccc13)O2 (stereo not given)	25	105*	17	4	-3	13
O=S(=O)(NOCc1ccc(Cl)cc1)c1ccc(Cl)cc1	-33	-4	-3	-11	2	-32
COc1ccc(N2CCN(c3c(S(=O)(=O)c4ccccc4)cnc4ccc(OC)cc34)CC2)cc1	104*	12	-2	-56	38	-23
Cc1nc(NCc2ccco2)c2c3c(sc2n1)CCC3	-1	5	34	-11	18	27
CCCCCCCC[n+]1cccc(C(=O)N(CC)CC)c1	-10	4	19	-3	-13	-4
COc1ccccc1CNc1ncccc1[N+](=O)[O-]	26	9	1	6	-1	-5
O=C(Nc1cc(Cl)ccc1O)c1cc2n(n1)C(C(F)(F)F)CC(c1ccc3c(c1)OCO3)N2 (stereo not given)	-50	101*	-3	-4	19	8
Cc1cc(C(=O)N2CCc3c([nH]c4ccccc34)C2c2cccc(Cl)c2)nn1C (stereo not given)	-22	29	35	17	19	-5
COc1ccc(-n2cc(-c3ccccc3)[n+]3c2CCCCC3)cc1	-11	5	-2	12	-4	2
O=C(CSc1oc(-c2ccco2)nc1S(=O)(=O)c1ccc(Cl)cc1)NCC1CCCO1 (stereo not given)	5	5	16	15	-9	18
Cc1ccc(-c2csc(Cc3nc(-c4ccc5c(c4)CCC(=O)N5)cs3)n2)cc1	-12	71*	-2	-3	-10	-11
O=C(NN1C(=O)/C(=C/c2ccc(O)c([N+](=O)[O-])c2)SC1=S)c1ccccc1Cl	104*	2	1	-74	18	-14
O=C(Nc1ccnc(=O)[nH]1)c1sc2ccccc2c1Cl	-17	-7	6	-9	-3	15
COc1ccccc1NS(=O)(=O)c1cc(NC(=O)CCNC(C)=O)ccc1C	-8	4	8	10	-6	10
CC(C)(C)c1nnc(N/N=C/c2cc(Br)ccc2O)n(N)c1=O	105*	78*	nt	nt	18	nt
CCc1cccc(NC(=S)N2CCC(c3ccccc3)C2)c1 (stereo not given)	12	9	36	39	1	18
SMILES	PfHsp90 yeast 2	SKKanGAS inh	tim23-1 inh	TIM10 inh	ATG4B inh	tim10-1 inh
Cc1cc(C(=O)OC(C(=O)Nc2cccc(C(F)(F)F)c2)c2ccccc2)c(C)o1 (stereo not given)	1	71*	14	16	-1	33
Cn1c(O)c(N=NC(=O)c2cc(-c3cccs3)nc3ccccc23)c2ccccc21	7	80*	2	2	6	9
O=C(Nc1nnc(-c2cccs2)o1)c1cccc(C(F)(F)F)c1	-107	92*	6	5	17	7
O=C(NCC1CCCO1)c1cc2c([nH]c3ccccc32)c(-c2cccc(Cl)c2)n1 (stereo not given)	12	50*	39	18	-15	27
CC(C)=CCc1c(O)ccc(C2COc3c(CC=C(C)C)c(O)cc(O)c3C2=O)c1O (stereo not given)	106*	51*	35	6	36	18
Cc1cccc(C(=O)O/N=C/c2ccc(Br)cc2)c1	-8	-1	19	27	14	27
O=c1[nH]cnc2c1c(-c1ccccc1)cn2-c1ccccc1	-13	5	34	24	1	34
Oc1cccc(-c2nc3c4c(ncn3n2)-c2ccccc2CC42CCCC2)c1	21	106*	17	2	-7	19
CSC[C@@H]1NC(=S)N(c2ccc(C)cc2)C1=O	5	10	44	14	-1	29
CCCN(CC(=O)Nc1ccc(C)cc1Br)CC(=O)Nc1ccc(F)c(F)c1F	-29	7	33	12	6	24
CCOc1cccc2sc(N(CCCN(C)C)C(=O)c3ccc(S(=O)(=O)N4CCCCCC4)cc3)nc12	25	3	-10	-17	-5	3
O=C(CSc1nnc(-c2cccnc2)n1Cc1ccco1)c1ccc(Br)cc1	-5	-3	31	-10	-7	26
Cc1cc(NC(=O)/C=C/c2ccccc2Cl)n(-c2nc3ccccc3[nH]2)n1	-10	81*	1	15	-2	13
O=C(Nc1nnc(SCc2ccc(F)cc2)s1)C1=COCCO1	-2	nt	32	12	-2	11
O=C1CC[C@@H](O)CCN1CC[C@H](Sc1ccccc1)c1ccccc1	11	-1	17	9	1	-10
CCC(=O)Nc1nc2ccccc2n1Cc1ccccc1Cl	-12	63*	6	24	8	9
CNC[C@H](Cc1ccccc1)NC[C@@H](Cc1cccc2ccccc12)NCCc1ccc(C)cc1	3	94*	11	12	-1	-12
CCOC(=O)c1c(O)cc(C)cc1Nc1ccccc1	9	51*	-1	2	2	15
COc1ccc(/C=C/c2ccc3cccc(O)c3n2)c(OC)c1OC	-61	105*	23	24	6	20
CN(C)c1ccc(O)c2c1CC1CC3[C@@H](N(C)C)C(=O)C(C(N)=O)=C(O)[C@]3(O)C(=O)C1=C2O (stereo not given in full)	-12	106*	4	5	-1	13
Cc1cc(C(=O)c2ccccc2)cc(C)c1O	-1	nt	nt	nt	0	nt
S=c1[nH]nc(-c2ccco2)n1/N=C/c1ccc(Cl)cc1Cl	-24	10	37	38	8	38
